hgDAF-12 ag = agonists of H. glycines DAF-12 nuclear receptor; HEK293 GAL4-hgDAF12 UAS-luciferase reporter, agonist luminescence; normalized to butyrate control; hit rate 1.8% among 370,000; activation, % at 6.8 µM;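 active means activation above a cutoff set at the mean of all screened compounds plus 3 SD, cut at about 10% in these data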;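 further: 0% = DMSO wells and 100% = sodium butyrate wells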
hcDAF-12 act = activators of H. contortus DAF-12 nuclear receptor; hit rate 1.4% among 370,000; activation, % at 6.8 µM; AID 652067; HEK293 hcDAF-12 lit1-tk-luc reporter, luminescence; 0% DMSO, 100% Δ7-dafachronic acid;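 active means activation above the mean of all tested compounds plus 3 SD, cut at about 5.5% in these data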;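 further: 100% = response to 3 µM Δ7-dafachronic acid high control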
DAX1 inh-1 = DAX1 (NR0B1) inhibition, primary screen | hit rate 1.1% among 370,000 | HEK293T StAR-luciferase reporter, SF-1/DAX-1 repression relief | AID 652010 | inhibition, % at 6.8 µM;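 active means inhibition above the mean over all tested compounds plus 3 SD, cut at about 3.6% in these data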;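 further: 0% = DAX-1 cells with DMSO and 100% = cells lacking DAX-1 with DMSO; higher inhibition means more luminescence from relief of DAX-1 repression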
ssDAF12 agonist = S. stercoralis DAF-12 activation, primary screen. HEK293 ssDAF-12/GRIP1 lit1-tk-luc reporter, luminescence; % of 3 µM dafachronic acid response. activation, % at 6.8 µM. hit rate 1% among 370,000. AID 652126;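 active means activation above the mean over all tested compounds plus 3 SD, cut at about 0.9% in these data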;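 further: 0% = DMSO-only wells and 100% = 3 µM delta7-dafachronic acid wells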
DAX1 inh-2 = inhibits human nuclear receptor DAX1. P51843. HEK293 Gal4-DAX1 luciferase reporter, luminescence. inhibition, % at 6.75 µM. hit rate 0.99% among 340,000;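 active means inhibition above the mean over all tested compounds plus 3 SD, cut at about 4.2% in these data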;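 further: 0% = DAX1-transfected cells with DMSO and 100% = empty-vector control cells with DMSO; inhibition shows as a rise in luminescence from relieved DAX1 repression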
Target sequence (P51843 207-470 limits assumed): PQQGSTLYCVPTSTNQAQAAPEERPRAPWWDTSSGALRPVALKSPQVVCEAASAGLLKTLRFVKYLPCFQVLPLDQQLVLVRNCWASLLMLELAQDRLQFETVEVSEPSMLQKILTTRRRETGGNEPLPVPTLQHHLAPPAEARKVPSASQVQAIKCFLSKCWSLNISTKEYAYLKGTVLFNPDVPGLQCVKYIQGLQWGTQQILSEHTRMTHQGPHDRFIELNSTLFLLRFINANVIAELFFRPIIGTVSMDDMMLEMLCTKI
The depositor's hits bear a star; · = no result shown. In the library only some 4.1% were active in any assay of this set; here they are far more common.

SMILES | hgDAF-12 ag | hcDAF-12 act | DAX1 inh-1 | ssDAF12 agonist | DAX1 inh-2
O=C(NNC(=O)c1ccc([N+](=O)[O-])cc1Cl)c1ccncc1 | 3 | 3 | 1 | 1.0* | 1
CCc1ccc2nc(NC(=O)c3ccc(N4C(=O)CCC4=O)cc3)sc2c1 | 0 | 0 | 0 | 0 | 4.4*
COC(=O)c1ccc2c(=O)n(CCCCCC(=O)NC(C)C)c(=O)[nH]c2c1 | 4 | -1 | 1 | -2 | 0
COc1ccc(CCN(C)C(=O)CCc2nnc(-c3ccccc3)o2)cc1OC | 11* | 4 | 1 | 0 | 2
O=C(Nc1cccc([N+](=O)[O-])c1)c1ccc2c(c1)OCCO2 | 9 | -2 | 1 | -1 | 0
Cc1cc(N2CCN(CC(C)(C)O)C[C@H]2C)ccc1N1CCN(Cc2ccccc2)[C@@H](C)C1 | -4 | 3 | -2 | -1 | ·
Cc1ccc(C)c(NC(=S)NNC(=O)c2cc3c(s2)CCC(C)C3)c1 (centres undefined) | 1 | -1 | 0 | -1 | 1
O=C(NC1CCCC1)C1C(c2ccc(C(F)(F)F)cc2)=Nc2ccccc2N1C(=O)c1ccccc1 (centres undefined) | 5 | 5.7* | 3.6* | 1 | ·
CCOC(=O)[C@]12CCCC=C1N(Cc1ccc(OC)cc1)C(=O)[C@@H]2CC(=O)N1CCN(C(=O)C2CC2)CC1 | -1 | -1 | -2 | 1.8* | ·
O=C(OCC#CCSc1nnc(-c2cccc3ccccc23)o1)C1CCCC1 | 0 | -3 | · | -2 | ·
COc1ccc(C(=O)Nc2ccc(CN3CCS(=O)(=O)CC3)cc2)cc1 | -1 | 0 | 1 | -2 | 4.4*
Cc1ccc(-n2c(SCC(=O)c3ccc(-c4ccccc4)cc3)nnc2-c2ccc(C(C)(C)C)cc2)cc1 | 6 | 1 | 0 | -2 | ·
C=CCn1c(SCc2c(Cl)cccc2Cl)nnc1-c1cccc(C)c1 | -5 | -3 | -2 | -2 | ·
Cn1c(=NC(=O)CS(=O)(=O)c2ccccc2)sc2ccccc21 | 1 | 3 | 1 | 1 | 1
C=CCN1C(=O)c2n[nH]c(COC)c2C1c1ccc(Br)cc1 (centres undefined) | 1 | -3 | -1 | -1 | ·
O=C(COc1ncnc2cc(Cl)ccc12)c1ccc2c(c1)OCCO2 | 2 | 2 | 1 | 0 | 4.8*
Cc1ccc(-c2nnn3c2nc(NCCc2ccc(S(N)(=O)=O)cc2)c2ccccc23)cc1 | 4 | 5.7* | 0 | 0 | 0
Cc1ccc(CCNC(=O)c2cccc(N3CCCC3=O)c2)cc1 | · | · | · | · | 0
COc1cc2c(cc1OC)CSC1C(=O)N(C)C(SC2)C(=O)N1C | 0 | 0 | 0 | -1 | ·
C[C@H](O)[C@@H]1CN2CCc3ccc(N4CCOCC4)cc3[C@@H]2C[C@@H]1N(C)C(=O)c1ccco1 | 3 | 0 | 0 | -1 | ·
O=C(CCN1C(=O)c2cccc3cccc(c23)C1=O)N1CCOCC1 | 13* | 3 | 2 | 0 | 1
CC(C)Cn1cc(C(=O)NCCCN2CCCC2=O)c2c3ccccc3n(C)c2c1=O | -1 | 1 | 0 | -1 | 1
O=C(NC(=O)c1ccccc1)Nc1ccccc1 | 12* | 6.2* | 3 | 1.3* | 0
Cc1ccc(S(=O)(=O)c2nc(Nc3ccccc3C#N)sc2Cl)cc1 | -2 | 6.3* | 0 | -1 | 0
C[C@H]1COc2cc(Br)ccc2S(=O)(=O)N1Cc1cn(Cc2ccco2)nn1 | -2 | -3 | 0 | 0 | ·
SMILES | hgDAF-12 ag | hcDAF-12 act | DAX1 inh-1 | ssDAF12 agonist | DAX1 inh-2
CNC(C)C#Cc1ccc2c(=O)c3cc(C)c(C)cc3oc2c1 (centres undefined) | 11* | 3 | 1 | 0 | -2
CCOc1ccccc1-c1cc(NC)ncn1 | -2 | -2 | 0 | 0 | ·
Cc1ccc(OCC(=O)Nc2ccc(C(=O)Nc3ccccc3C(=O)O)cc2)cc1C | 11* | 0 | 2 | 0 | -1
O=C(/C=C/Nc1ccc(F)cc1)c1ccco1 | 7 | 4 | 3 | -1 | 3
COC(=O)[C@@H](NC(=O)N1CCC(C)CC1)C(C)C | 4 | -1 | 0 | -1 | 4.9*
O=C(O)C(=O)/C(=C\c1cccc2ccccc12)c1ccc2ccccc2n1 | 1 | 2 | 1 | 0 | 1
O=C(NCCSc1ccccc1)c1ccccc1Cl | 15* | 1 | 3 | 0 | 1
Cn1nnnc1SCc1csc(Nc2ccccc2)n1 | 8 | 0 | 0 | -1 | 2
CC(C)(C)n1nnnc1C1c2ccccc2C(=O)N1CCc1c[nH]c2ccccc12 (centres undefined) | 1 | 4 | 4.2* | 0 | ·
COc1ccccc1CNc1ccc2c(c1)OC[C@H](CC(C)C)NS2(=O)=O | 2 | 1 | 0 | -1 | ·
Cc1cccc(NC(=S)NC(=O)c2cccs2)n1 | 6 | 3 | 1 | -1 | 1
Cc1ccc(C(=O)N2CCN(c3ccc(NC(=O)c4cccnc4Cl)cc3)CC2)cc1 | -1 | -3 | -1 | -1 | -2
O=C(COC(=O)COc1ccc2ccccc2c1)NCC(F)(F)F | 0 | 5.6* | 0 | -1 | 0
O=C(Nc1cccnc1)c1ccc(C(=O)Nc2cccnc2)cc1 | 0 | 0 | 0 | -1 | 1
CC1=C(O)c2ccccc2C(=O)C1=O | 0 | -2 | -1 | -2 | ·
COC(=O)[C@]12C[C@H](CC(=O)N3CCOCC3)C(=O)N(Cc3ccco3)C1=C[C@H](C1CCCC1)O[C@@H]2C | -2 | -2 | 0 | -1 | ·
CC1CCN(C(=O)Cn2c(=O)oc3cc(S(=O)(=O)N4CCCCC4)ccc32)CC1 | -1 | -1 | 2 | -1 | 4.9*
Cc1ccc2oc(-c3cccc(NC(=O)/C=C/c4cccc([N+](=O)[O-])c4)c3C)nc2c1 | 9 | 6.2* | 1 | 0 | 0
CC1CCc2c(sc3ncn(CC(=O)N=Nc4c(O)[nH]c5ccccc45)c(=O)c23)C1 (centres undefined) | 3 | 3 | 0 | 0 | 4.6*
COC(=O)[C@]12C[C@H](CC(=O)N3CCOCC3)C(=O)N(Cc3ccco3)C1=C[C@H](C(C)C)O[C@@H]2C1CC1 | 1 | -1 | -1 | -1 | ·
